Test systems include NCI-H23 lung; NCI-H226 lung; NCI-H322M lung; HOP-62 NSCLC; NCI-H460 lung; HOP-92 NSCLC; NCI-H522 lung; A549/ATCC NSCLC; 786-0 renal; COLO 205 colon.
Holding throughout (test): NCI-60 one-dose screen, 48 h (100 = growth as untreated, 0 = no growth, -100 = all killed)
Common to all, as to details: 10 µM unless noted

Our source for the growth values is PubChem BioAssay (NCI).

Compounds without any hit were thinned out: in the full panel of roughly 83,000, 20% have a hit.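 Treatment: one concentration, 48 hours, 96-well format. Scoring: percent growth, with anything below 10 considered active.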 A number with no mark means an inactive call. Active and inactive are the calls of the source.

With `O=S(=O)(NCCNc1cc(-c2cn(-c3ccccc3)nc2-c2cccc(O)c2)ccn1)c1ccc(Br)cc1`, the growth with NCI-H23 lung is 39.4%; in the experiment with NCI-H226 lung, 45%; with NCI-H322M lung, 50.8%; in the experiment on HOP-62 NSCLC, 40.4%; in the experiment on NCI-H460 lung, 26%; with HOP-92 NSCLC, 33.3%. The growth in the experiment on NCI-H522 lung is 31.9%; in the experiment with A549/ATCC NSCLC, 27.2%; with 786-0 renal it was 2.12% (active); with COLO 205 colon, -64% (active).

As to `COc1cc2[nH]c(C(=O)c3cc(OC)c(OC)c(OC)c3)c(N)c2cc1C#CC1CC1`, the growth with NCI-H23 lung was 50.3%; with NCI-H226 lung, 50.2%; with NCI-H322M lung it was 52.7%; in the experiment with HOP-62 NSCLC, 42.1%; in the experiment with NCI-H460 lung, 13.5%; in the experiment with HOP-92 NSCLC, 17.2%. Moreover, the growth in the experiment with NCI-H522 lung is -4.22% (active); in the experiment on A549/ATCC NSCLC, 42.9%; in the experiment on 786-0 renal it was 38.7%; in the experiment with COLO 205 colon, 8.48% (active).

As for `COc1ccc(-c2nc(Nc3ccc(-c4nc5ccccc5[nH]4)cc3)nc(N3CCOCC3)n2)cc1`, the growth with NCI-H23 lung was 11.3%; in the experiment with NCI-H226 lung, 17.1%; in the experiment on NCI-H322M lung, 27%; in the experiment with HOP-62 NSCLC it was -27.3% (active); in the experiment with NCI-H460 lung, 0.132% (active); in the experiment with HOP-92 NSCLC, -6.57% (active). The growth in the experiment on NCI-H522 lung was 11.9%; in the experiment with A549/ATCC NSCLC it was 11.2%; in the experiment with 786-0 renal, -60% (active); in the experiment with COLO 205 colon, -43.7% (active).

`O=C(Nc1ccc(/C=C2\SC(=O)N(Cc3ccc(OC(F)(F)F)cc3)C2=O)cc1)c1ccc(Cl)c([N+](=O)[O-])c1`: the growth was 80.8% in the experiment with NCI-H23 lung; 83.4% in the experiment with NCI-H226 lung; 42.7% in the experiment with NCI-H322M lung; 57.8% in the experiment with HOP-62 NSCLC; 94.6% with NCI-H460 lung; 86.4% in the experiment on HOP-92 NSCLC. The growth is 83% in the experiment on NCI-H522 lung, 85% in the experiment with A549/ATCC NSCLC, 99.6% with 786-0 renal and 55.1% in the experiment with COLO 205 colon.

For `CC1=NN(c2ccc(S(=O)(=O)O)cc2Cl)C(=O)C1`, the growth was 92.5% with NCI-H23 lung; 101% with NCI-H226 lung; 112% in the experiment with NCI-H322M lung; 90% with HOP-62 NSCLC; 103% in the experiment with NCI-H460 lung; 91.7% in the experiment on HOP-92 NSCLC. In addition, the growth was 97.4% in the experiment with NCI-H522 lung, 99.7% with A549/ATCC NSCLC, 97.6% with 786-0 renal and 112% with COLO 205 colon.

Take `CCOC(=O)C1OC1(c1ccccc1)c1ccccc1` (stereo not given): the growth in the experiment with NCI-H23 lung was 111%; in the experiment on NCI-H226 lung, 106%; with NCI-H322M lung, 120%; in the experiment on HOP-62 NSCLC, 118%; in the experiment with NCI-H460 lung it was 109%; with HOP-92 NSCLC, 107%. Also, the growth is 107% with NCI-H522 lung, 84.3% in the experiment with A549/ATCC NSCLC, 117% in the experiment on 786-0 renal and 119% in the experiment with COLO 205 colon.

Take `O=C1C=Cc2ncccc2C1=O`: the growth with NCI-H23 lung was 70%; in the experiment with NCI-H226 lung it was 81.8%; in the experiment on NCI-H322M lung, 97.7%; with HOP-62 NSCLC, 99.7%; with NCI-H460 lung it was 111%; in the experiment on HOP-92 NSCLC, 97%. The growth in the experiment with NCI-H522 lung was 88.8%; in the experiment on A549/ATCC NSCLC it was 105%; with 786-0 renal, 103%; with COLO 205 colon it was 54%.

In the case of `Fc1ccc(NCc2nnc(-c3ccc(Cl)cc3)o2)cc1`, the growth is 70.1% in the experiment on NCI-H23 lung; 71.8% in the experiment with NCI-H226 lung; 82.5% with NCI-H322M lung; 84.6% in the experiment with HOP-62 NSCLC; 83.7% in the experiment on NCI-H460 lung; 67% in the experiment on HOP-92 NSCLC. Besides, the growth with NCI-H522 lung is 56.5%; with A549/ATCC NSCLC it was 66.1%; in the experiment on 786-0 renal it was 87.8%; in the experiment on COLO 205 colon, 90%.

`Cc1csc(Nc2nc(-c3ccc(Cl)cc3)nc(C(Cl)(Cl)Cl)n2)n1`: the growth with NCI-H23 lung is 95.3%; in the experiment on NCI-H226 lung, 110%; with NCI-H322M lung it was -3.18% (active); in the experiment with HOP-62 NSCLC, 76.4%; in the experiment with NCI-H460 lung, 56.6%; in the experiment on HOP-92 NSCLC, 83.3%. Besides, the growth in the experiment on NCI-H522 lung was 92.8%; in the experiment with A549/ATCC NSCLC it was 34.6%; with 786-0 renal, 89.5%; in the experiment with COLO 205 colon, 52.6%.

For the molecule `COc1cc(-c2nc(-c3ccccc3)c(-c3ccccc3)[nH]2)cc(OC)c1O`, the growth in the experiment on NCI-H23 lung was -31.9% (active); with NCI-H226 lung it was 48.9%; in the experiment with NCI-H322M lung, 13%; with HOP-62 NSCLC, -26.5% (active); in the experiment with NCI-H460 lung it was -37.5% (active); in the experiment with HOP-92 NSCLC, 38.2%. The growth in the experiment on NCI-H522 lung is -23% (active); in the experiment with A549/ATCC NSCLC, -30.9% (active); with 786-0 renal, 19.3%; with COLO 205 colon, -73.8% (active).

On to `COC(=O)[C@]12CC[C@@H](C)[C@H](C)[C@@H]1C1=CC[C@@H]3[C@@]4(C)C[C@@H](OC(C)=O)[C@H](OC(C)=O)[C@@](C)(COC(C)=O)[C@@H]4[C@H](O)C[C@@]3(C)[C@]1(C)CC2`, for which the growth with NCI-H23 lung was 17.5%; in the experiment with NCI-H226 lung, 2.17% (active); in the experiment on NCI-H322M lung, 34.6%; in the experiment on HOP-62 NSCLC, 15.6%; with NCI-H460 lung, 4.06% (active); with HOP-92 NSCLC it was 31.2%. For the same molecule, the growth with NCI-H522 lung is -2.94% (active); in the experiment with A549/ATCC NSCLC it was 7.91% (active); in the experiment on 786-0 renal, 15%; in the experiment with COLO 205 colon, -76% (active).

Turning to `COC(=O)[C@]12CC[C@@H](C)[C@H](C)[C@@H]1C1=CC[C@@H]3[C@@]4(C)C[C@@H](OC(C)=O)[C@H](O)[C@@](C)(COC(C)=O)[C@@H]4[C@H](O)C[C@@]3(C)[C@]1(C)CC2`, the growth in the experiment with NCI-H23 lung is -83.3% (active); in the experiment with NCI-H226 lung it was -57.8% (active); in the experiment on NCI-H322M lung, -92.6% (active); with HOP-62 NSCLC, -84% (active); with NCI-H460 lung, -86.9% (active); in the experiment with HOP-92 NSCLC it was -67.4% (active). The growth was -81.6% (active) in the experiment on NCI-H522 lung, -86.2% (active) in the experiment with A549/ATCC NSCLC, -81.9% (active) with 786-0 renal and -81.3% (active) with COLO 205 colon.

On to `Cn1cc(-c2csc(-c3cn(C(=O)OC(C)(C)C)c4ccccc34)n2)c2cccnc21`, for which the growth in the experiment with NCI-H23 lung was 70.4%; with NCI-H226 lung it was 91.4%; in the experiment on NCI-H322M lung, 103%; in the experiment on HOP-62 NSCLC, 73.7%; in the experiment with NCI-H460 lung it was 60.7%; with HOP-92 NSCLC, 57.1%. The growth with NCI-H522 lung is -8.18% (active); in the experiment on A549/ATCC NSCLC, 52.9%; in the experiment with 786-0 renal, 76.6%; in the experiment with COLO 205 colon, 64.8%.

As for `Brc1ccc2c(c1)c(-c1nc(-c3c[nH]c4ncccc34)cs1)cn2CCCN1CCCCC1`, the growth in the experiment with NCI-H23 lung is 22.4%; in the experiment on NCI-H226 lung, 71.2%; in the experiment with NCI-H322M lung, 39.1%; in the experiment with HOP-62 NSCLC, -66.7% (active); in the experiment on NCI-H460 lung, -67.7% (active); in the experiment with HOP-92 NSCLC, 31.7%. Also, the growth with NCI-H522 lung is -3.42% (active); in the experiment on A549/ATCC NSCLC, -69.6% (active); in the experiment with 786-0 renal it was -74.8% (active); with COLO 205 colon it was -77.4% (active).
